# Results published in the supplement of paper PMC7724964.
# T1: NR2C1 355-603 Hormone_recep (domain begin residue: 355, domain end residue: 603), P13056
# T1 chain: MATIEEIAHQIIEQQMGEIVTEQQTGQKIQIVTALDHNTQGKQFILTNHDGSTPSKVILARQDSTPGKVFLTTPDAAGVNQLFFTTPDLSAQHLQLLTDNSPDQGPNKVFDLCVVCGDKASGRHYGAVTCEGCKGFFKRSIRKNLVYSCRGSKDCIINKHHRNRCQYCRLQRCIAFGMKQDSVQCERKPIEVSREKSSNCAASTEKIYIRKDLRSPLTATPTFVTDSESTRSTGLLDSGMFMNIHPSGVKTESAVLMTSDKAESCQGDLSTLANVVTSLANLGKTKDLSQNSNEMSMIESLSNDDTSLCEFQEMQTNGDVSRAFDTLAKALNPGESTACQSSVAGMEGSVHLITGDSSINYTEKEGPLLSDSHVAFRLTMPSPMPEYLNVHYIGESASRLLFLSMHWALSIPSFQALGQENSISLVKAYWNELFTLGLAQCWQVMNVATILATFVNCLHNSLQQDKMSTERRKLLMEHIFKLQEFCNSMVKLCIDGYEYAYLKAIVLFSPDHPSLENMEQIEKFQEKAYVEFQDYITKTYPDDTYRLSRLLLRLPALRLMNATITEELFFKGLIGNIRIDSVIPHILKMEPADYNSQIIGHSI
# T2: NR4A2 327-598 Hormone_recep (domain begin residue: 327, domain end residue: 598), P43354
# T2 chain: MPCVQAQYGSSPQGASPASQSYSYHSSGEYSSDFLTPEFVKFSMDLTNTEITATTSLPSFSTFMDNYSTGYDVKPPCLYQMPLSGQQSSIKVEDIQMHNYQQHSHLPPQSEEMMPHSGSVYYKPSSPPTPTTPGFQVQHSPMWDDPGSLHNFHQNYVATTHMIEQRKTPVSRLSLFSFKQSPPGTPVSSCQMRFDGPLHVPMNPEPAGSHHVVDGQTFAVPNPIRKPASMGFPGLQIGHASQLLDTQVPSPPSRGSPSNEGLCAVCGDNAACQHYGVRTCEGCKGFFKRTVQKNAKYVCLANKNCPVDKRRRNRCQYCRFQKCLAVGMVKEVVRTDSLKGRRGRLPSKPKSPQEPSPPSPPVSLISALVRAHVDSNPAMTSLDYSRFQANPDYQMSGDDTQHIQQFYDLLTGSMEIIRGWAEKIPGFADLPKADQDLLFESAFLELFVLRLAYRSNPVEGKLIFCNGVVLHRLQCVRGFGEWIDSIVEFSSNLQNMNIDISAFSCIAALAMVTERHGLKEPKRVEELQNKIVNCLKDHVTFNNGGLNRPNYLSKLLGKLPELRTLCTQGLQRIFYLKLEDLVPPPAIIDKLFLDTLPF
# T3: NUP98 730-880 Nucleoporin2 (domain begin residue: 730, domain end residue: 880), P52948
# T3 chain: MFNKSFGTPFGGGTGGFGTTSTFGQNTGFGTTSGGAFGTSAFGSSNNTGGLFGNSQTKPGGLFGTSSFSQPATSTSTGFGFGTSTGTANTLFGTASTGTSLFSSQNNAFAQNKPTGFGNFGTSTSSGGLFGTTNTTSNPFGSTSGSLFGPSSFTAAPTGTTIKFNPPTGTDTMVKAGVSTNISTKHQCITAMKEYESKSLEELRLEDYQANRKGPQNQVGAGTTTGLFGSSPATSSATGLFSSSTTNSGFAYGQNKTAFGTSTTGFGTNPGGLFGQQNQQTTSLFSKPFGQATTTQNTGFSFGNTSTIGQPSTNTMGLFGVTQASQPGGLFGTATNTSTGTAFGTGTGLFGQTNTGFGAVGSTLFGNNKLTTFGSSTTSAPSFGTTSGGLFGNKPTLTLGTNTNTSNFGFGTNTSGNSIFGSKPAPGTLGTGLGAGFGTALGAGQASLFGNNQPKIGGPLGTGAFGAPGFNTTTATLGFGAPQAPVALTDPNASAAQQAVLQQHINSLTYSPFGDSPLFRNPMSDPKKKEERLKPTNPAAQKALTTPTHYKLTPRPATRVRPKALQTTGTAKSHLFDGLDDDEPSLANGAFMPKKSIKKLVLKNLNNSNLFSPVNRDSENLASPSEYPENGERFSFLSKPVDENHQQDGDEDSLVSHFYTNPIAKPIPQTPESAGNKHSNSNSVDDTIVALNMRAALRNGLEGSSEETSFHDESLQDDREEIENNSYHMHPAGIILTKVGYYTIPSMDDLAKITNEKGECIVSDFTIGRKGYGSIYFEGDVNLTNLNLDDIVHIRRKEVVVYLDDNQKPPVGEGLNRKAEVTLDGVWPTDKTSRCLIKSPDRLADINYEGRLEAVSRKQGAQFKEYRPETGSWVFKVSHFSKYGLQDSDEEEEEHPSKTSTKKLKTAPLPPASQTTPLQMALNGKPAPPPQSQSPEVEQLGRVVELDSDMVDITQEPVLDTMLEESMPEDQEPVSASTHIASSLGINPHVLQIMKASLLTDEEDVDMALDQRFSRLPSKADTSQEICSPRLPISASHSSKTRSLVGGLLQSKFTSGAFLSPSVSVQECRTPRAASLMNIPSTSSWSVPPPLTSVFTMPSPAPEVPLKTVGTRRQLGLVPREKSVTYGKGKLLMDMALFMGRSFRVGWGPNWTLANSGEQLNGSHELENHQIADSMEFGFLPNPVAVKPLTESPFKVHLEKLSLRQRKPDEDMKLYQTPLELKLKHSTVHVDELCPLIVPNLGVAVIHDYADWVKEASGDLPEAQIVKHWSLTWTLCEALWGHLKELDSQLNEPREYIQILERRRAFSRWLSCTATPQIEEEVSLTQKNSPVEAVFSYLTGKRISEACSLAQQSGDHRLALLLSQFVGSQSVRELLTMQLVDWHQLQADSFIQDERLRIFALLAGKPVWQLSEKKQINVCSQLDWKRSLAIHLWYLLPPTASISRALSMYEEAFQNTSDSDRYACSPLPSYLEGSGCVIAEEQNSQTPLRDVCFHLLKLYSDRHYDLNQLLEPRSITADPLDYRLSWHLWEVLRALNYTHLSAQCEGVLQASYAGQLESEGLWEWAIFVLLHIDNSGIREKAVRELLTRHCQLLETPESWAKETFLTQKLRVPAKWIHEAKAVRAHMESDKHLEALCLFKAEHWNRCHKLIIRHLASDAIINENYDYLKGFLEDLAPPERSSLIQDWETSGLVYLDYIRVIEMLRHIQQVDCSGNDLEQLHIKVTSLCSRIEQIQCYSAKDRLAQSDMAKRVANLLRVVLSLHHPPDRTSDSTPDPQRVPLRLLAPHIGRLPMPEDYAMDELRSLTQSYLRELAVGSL
# T4: NXT1 1-140 NTF2 (domain begin residue: 1, domain end residue: 140), Q9UKK6
# T4 chain: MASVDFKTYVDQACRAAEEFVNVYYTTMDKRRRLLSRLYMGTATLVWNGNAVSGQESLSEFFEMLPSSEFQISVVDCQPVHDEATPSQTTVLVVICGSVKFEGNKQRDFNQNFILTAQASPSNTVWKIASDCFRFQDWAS
# T5: NR1H3 204-447 Hormone_recep (domain begin residue: 204, domain end residue: 447), Q13133
# T5 chain: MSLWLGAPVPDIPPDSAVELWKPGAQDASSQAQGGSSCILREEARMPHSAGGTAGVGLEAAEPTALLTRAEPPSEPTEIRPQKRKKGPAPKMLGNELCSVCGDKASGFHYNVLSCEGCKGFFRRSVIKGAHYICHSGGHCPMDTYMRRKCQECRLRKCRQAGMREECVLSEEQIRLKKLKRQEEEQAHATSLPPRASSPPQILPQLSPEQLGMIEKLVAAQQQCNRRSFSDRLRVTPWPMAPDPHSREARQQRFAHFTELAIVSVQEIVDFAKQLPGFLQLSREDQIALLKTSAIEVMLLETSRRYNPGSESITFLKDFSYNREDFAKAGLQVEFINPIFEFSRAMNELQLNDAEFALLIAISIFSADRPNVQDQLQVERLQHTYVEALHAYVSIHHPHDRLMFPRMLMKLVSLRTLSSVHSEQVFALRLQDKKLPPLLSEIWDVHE
# T6: NR1H4 256-474 Hormone_recep (domain begin residue: 256, domain end residue: 474), Q96RI1
# T6 chain: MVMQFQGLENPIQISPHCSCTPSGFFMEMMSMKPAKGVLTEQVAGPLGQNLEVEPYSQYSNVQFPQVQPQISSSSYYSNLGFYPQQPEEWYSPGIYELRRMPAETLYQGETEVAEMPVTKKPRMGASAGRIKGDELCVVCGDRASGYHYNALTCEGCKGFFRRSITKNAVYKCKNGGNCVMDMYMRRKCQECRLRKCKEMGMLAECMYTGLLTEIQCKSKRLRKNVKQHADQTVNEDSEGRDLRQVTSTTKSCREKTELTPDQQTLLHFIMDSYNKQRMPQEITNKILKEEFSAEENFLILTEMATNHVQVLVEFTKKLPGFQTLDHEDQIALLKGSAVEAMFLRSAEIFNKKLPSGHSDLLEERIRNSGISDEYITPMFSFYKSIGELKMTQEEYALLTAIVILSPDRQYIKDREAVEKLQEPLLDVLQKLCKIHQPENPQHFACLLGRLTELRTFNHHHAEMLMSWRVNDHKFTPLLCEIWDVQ
# B1: unnamed (peptide)
# chain: WEQQWFEWTHIEGQDD
# B2: unnamed (peptide)
# chain: FEMLWREHMEKFDVEV
# B3: unnamed (peptide)
# chain: QQAQPRWWSMVLQHEW
# B4: unnamed (peptide)
# chain: NQWGPYWSFSFVPMDW
# B5: unnamed (peptide)
# chain: MPDVPYQWVDLTEWFM
# B6: unnamed (peptide)
# chain: QWSVEPWWHEMVIQGI
# B7: unnamed (peptide)
# chain: QGWMPWDPQDLDWWVG
# B8: unnamed (peptide)
# chain: QQLADIPTYEWLQRNH
# B9: unnamed (peptide)
# chain: PYHDSWFYWPGLTEGV
# B10: unnamed (peptide)
# chain: TMSLWPSSWDIITLNS
# B11: unnamed (peptide)
# chain: SHDMYEMIMWFFYQTE
# B12: unnamed (peptide)
# chain: PNFEDYWRTAEQWHQP
# B13: unnamed (peptide)
# chain: YPIEQFSFDIWDQMVE
# B14: unnamed (peptide)
# chain: QYNFLWEHLVQPRPAT
# B15: unnamed (peptide)
# chain: WVGNNDWENEWPWVIL
# B16: unnamed (peptide)
# chain: WAEWDASQPDWVPEYQ
# B17: unnamed (peptide)
# chain: QTMQRQWLDILLSLEL
# B18: unnamed (peptide)
# chain: TQEMWDWVMMIEMTEF
# B19: unnamed (peptide)
# chain: DEWWMFYPQPMYDLWH
# B20: unnamed (peptide)
# chain: EQKQTDSFYWIWQHLD
# B21: unnamed (peptide)
# chain: GIPYPDFNWENISTLV
# B22: unnamed (peptide)
# chain: TIDWESVIKTYSPWLD
# B23: unnamed (peptide)
# chain: EMLLDQQMWEWVQAMS
# B24: unnamed (peptide)
# chain: GDLEQHLMEWWTREVF
# B25: unnamed (peptide)
# chain: GYGWEELPPIMTVAPD
# B26: unnamed (peptide)
# chain: PYTGIWFGEYLHNFIP
# B27: unnamed (peptide)
# chain: TELPPLPYAWQDYAHW
# B28: unnamed (peptide)
# chain: FENYWKGYQEVPLESR
# B29: unnamed (peptide)
# chain: LTMAQQFPYLWSALSN
# Key:
# Assay in all cases: phage ELISA signal ratio (GST-PRM binding over GST background); higher = stronger binding of peptide-phage to the PRM
# [1] = biological target: PAF1 165-376 Paf1 (domain begin residue: 165, domain end residue: 376), Q8N7H5
# In short: (§1)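 Each value is the phage ELISA signal on the glutathione S-transferase (GST)-domain fusion divided by the signal on GST alone. Human peptide recognition domains were expressed in 96-well plates, fused to the C-terminus of GST, and selected against an M13 phage library carrying randomized, cysteine-free, glycine-flanked hexadecapeptides on the gene-8 major coat protein. After five selection rounds, approximately 48 individual clones from rounds 4 and 5 were tested by phage ELISA, and positive clones were sequenced.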
# [2] = biological target: NXF1 203-359 LRR_1 (domain begin residue: 203, domain end residue: 359)
# In short: as §1
# [3] = biological target: NR5A2 297-541 Hormone_recep (domain begin residue: 297, domain end residue: 541), O00482
# In short: as §1
# [4] = biological target: T1, NR2C1 355-603 Hormone_recep (domain …
# In short: as §1
# [5] = biological target: T2, NR4A2 327-598 Hormone_recep (domain …
# In short: as §1
# [6] = biological target: T3, NUP98 730-880 Nucleoporin2 (domain …
# In short: as §1
# [7] = biological target: PABPC1 544-623 PABP (domain begin residue: 544, domain end residue: 623)
# In short: as §1
# [8] = biological target: NR5A1 221-461 Hormone_recep (domain begin residue: 221, domain end residue: 461), Q13285
# In short: as §1
# [9] = biological target: NXF1 565-619 TAP_C (domain begin residue: 565, domain end residue: 619)
# In short: as §1
# [10] = biological target: T4, NXT1 1-140 NTF2 (domain begin residue: …
# In short: as §1
# [11] = biological target: T5, NR1H3 204-447 Hormone_recep (domain …
# In short: as §1
# [12] = biological target: NR2E3 154-410 Hormone_recep (domain begin residue: 154, domain end residue: 410), Q9Y5X4
# In short: as §1
# [13] = biological target: T6, NR1H4 256-474 Hormone_recep (domain …
# In short: as §1
# NR5A2 297-541 Hormone_recep (domain begin residue: 297, domain end residue: 541), O00482, sequence (O00482 whole entry): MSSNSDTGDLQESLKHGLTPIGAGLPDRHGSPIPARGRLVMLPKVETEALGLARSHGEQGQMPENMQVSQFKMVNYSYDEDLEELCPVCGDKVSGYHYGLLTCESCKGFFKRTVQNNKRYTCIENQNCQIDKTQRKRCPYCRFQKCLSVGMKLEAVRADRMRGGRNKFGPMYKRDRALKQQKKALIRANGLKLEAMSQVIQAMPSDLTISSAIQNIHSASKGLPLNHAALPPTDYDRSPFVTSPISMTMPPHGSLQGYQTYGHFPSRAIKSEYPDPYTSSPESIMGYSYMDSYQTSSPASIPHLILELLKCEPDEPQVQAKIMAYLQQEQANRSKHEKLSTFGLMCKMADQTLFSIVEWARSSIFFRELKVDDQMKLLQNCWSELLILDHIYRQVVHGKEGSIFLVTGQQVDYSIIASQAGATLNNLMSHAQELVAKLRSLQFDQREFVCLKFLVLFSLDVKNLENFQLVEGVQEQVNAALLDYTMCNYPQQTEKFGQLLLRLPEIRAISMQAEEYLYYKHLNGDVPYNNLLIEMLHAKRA
# NR5A1 221-461 Hormone_recep (domain begin residue: 221, domain end residue: 461), Q13285, sequence (Q13285 whole entry): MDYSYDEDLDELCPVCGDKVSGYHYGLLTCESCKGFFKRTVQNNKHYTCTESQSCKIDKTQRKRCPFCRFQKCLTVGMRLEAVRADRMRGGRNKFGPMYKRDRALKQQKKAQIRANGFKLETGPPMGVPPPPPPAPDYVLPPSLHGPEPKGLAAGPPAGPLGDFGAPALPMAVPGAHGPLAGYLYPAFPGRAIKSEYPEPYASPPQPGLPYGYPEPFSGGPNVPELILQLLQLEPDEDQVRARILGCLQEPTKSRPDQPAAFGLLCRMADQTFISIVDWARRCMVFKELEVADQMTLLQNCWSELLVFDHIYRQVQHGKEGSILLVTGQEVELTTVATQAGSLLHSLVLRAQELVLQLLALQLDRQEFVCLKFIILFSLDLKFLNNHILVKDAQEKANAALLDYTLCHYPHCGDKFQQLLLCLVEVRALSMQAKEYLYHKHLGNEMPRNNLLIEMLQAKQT
# NR2E3 154-410 Hormone_recep (domain begin residue: 154, domain end residue: 410), Q9Y5X4, sequence (Q9Y5X4 whole entry): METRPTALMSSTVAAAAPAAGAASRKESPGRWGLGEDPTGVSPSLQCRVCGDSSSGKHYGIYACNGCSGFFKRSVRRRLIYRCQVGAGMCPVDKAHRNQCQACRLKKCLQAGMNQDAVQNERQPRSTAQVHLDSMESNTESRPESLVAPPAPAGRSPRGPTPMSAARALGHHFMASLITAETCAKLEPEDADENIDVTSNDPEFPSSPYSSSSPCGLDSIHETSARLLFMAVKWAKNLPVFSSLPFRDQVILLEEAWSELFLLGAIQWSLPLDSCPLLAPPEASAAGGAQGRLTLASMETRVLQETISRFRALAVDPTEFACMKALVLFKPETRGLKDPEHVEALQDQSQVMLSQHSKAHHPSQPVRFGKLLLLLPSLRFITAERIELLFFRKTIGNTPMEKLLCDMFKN
binder,measurement,setting,value
B1,phage ELISA signal ratio,[1],2.51
B2,phage ELISA signal ratio,[2],28.4
B3,phage ELISA signal ratio,[3],4.92
B4,phage ELISA signal ratio,[4],8.51
B5,phage ELISA signal ratio,[4],15
B6,phage ELISA signal ratio,[5],24.1
B7,phage ELISA signal ratio,[6],7.31
B8,phage ELISA signal ratio,[7],27
B9,phage ELISA signal ratio,[8],5.49
B10,phage ELISA signal ratio,[5],15
B11,phage ELISA signal ratio,[5],14.5
B12,phage ELISA signal ratio,[2],25.4
B13,phage ELISA signal ratio,[9],12
B14,phage ELISA signal ratio,[10],16.1
B15,phage ELISA signal ratio,[6],7.89
B16,phage ELISA signal ratio,[6],4.87
B17,phage ELISA signal ratio,[5],20.2
B18,phage ELISA signal ratio,[11],14
B19,phage ELISA signal ratio,[12],6.08
B20,phage ELISA signal ratio,[10],3.56
B21,phage ELISA signal ratio,[9],6.41
B22,phage ELISA signal ratio,[7],29.8
B23,phage ELISA signal ratio,[11],26.9
B24,phage ELISA signal ratio,[13],12.3
B25,phage ELISA signal ratio,[6],23.2
B26,phage ELISA signal ratio,[4],9.25
B27,phage ELISA signal ratio,[4],24.8
B28,phage ELISA signal ratio,[2],18.9
B29,phage ELISA signal ratio,[3],11.2
